Experimental data published in PubChem BioAssay (NCI).
About 79,000 compounds went through this panel and 15% of them were active in at least one assay; those are over-represented in the sample as a whole. Active and inactive are the calls of the source. Cut-off read from the data, not from the text of the source: active = growth inhibition above about 70%; inactive = the rest.

What was measured:
[1] = NCI Yeast Anticancer Drug Screen. Data for the rad50 strain (AID 155);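 note: 0% = growth of vehicle-only cultures of the same strain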; settings: S. cerevisiae rad50 strain growth inhibition; at 50.0 µM; active compounds read high
How it was run: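 Yeast carrying a defined DNA repair defect were exposed to test compounds, and growth was compared with vehicle-treated controls to give percent inhibition.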

[2] = NCI Yeast Anticancer Drug Screen. Data for the mec2-1 strain (AID 157); settings: S. cerevisiae mec2-1 strain, at 50.0 µM, active compounds read high
How it was run: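 Cells of the genetically defined mec2-1 yeast strain are incubated with test compound. Inhibition of growth is calculated against vehicle-treated controls.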

[3] = NCI Yeast Anticancer Drug Screen. Data for the sgs1 mgt1 strain (AID 161);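 note: 0% = growth of cultures given vehicle only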; settings: S. cerevisiae sgs1 mgt1 strain, at 50.0 µM, active compounds read high
How it was run: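 Test agents were incubated with a DNA-repair-mutant yeast strain. Growth was then read and compared against vehicle-treated controls.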

[4] = NCI Yeast Anticancer Drug Screen. Data for the cln2 rad14 strain (AID 165);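 note: 0% = growth equal to vehicle treated cultures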; settings: S. cerevisiae cln2 rad14 strain, at 50.0 µM, active compounds read high
How it was run: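 The screen exposed genetically defined yeast (cln2 rad14) to test compounds and scored growth inhibition relative to vehicle-treated controls.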

[5] = NCI Yeast Anticancer Drug Screen. Data for the bub3 strain (AID 167); settings: S. cerevisiae bub3 mutant strain, at 50.0 µM, active compounds read high
How it was run: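 Compounds were applied to a genetically altered yeast strain carrying a cell-cycle control defect. Growth inhibition was scored against vehicle-treated controls.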

[6] = NCI Yeast Anticancer Drug Screen. Data for the mlh1 rad18 strain (AID 175); settings: S. cerevisiae mlh1 rad18 strain growth inhibition; at 50.0 µM; active compounds read high
How it was run: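 Compound-treated yeast growth, normalised to vehicle controls. Strain bears defined DNA repair mutations.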

Measured: growth inhibition

Oc1c(Cl)cc(Cl)cc1C=Nc1ccc2c(ccc3c4ccccc4ccc23)c1
inactive: [1] 7.95% | [2] 2.4% | [3] -2.4% | [4] -41.4% | [5] 6.55% | [6] 15.1%

CC(C)c1ccc(C(=O)OCCBr)cc1
inactive: [1] 18.7% | [2] -11.4% | [3] 16.2% | [4] -3.1% | [5] 1.7% | [6] 1.25%

CCCNN(CCC)C(N)=O
inactive: [1] 0.6% | [2] 13.7% | [3] -5.75% | [4] 2.75% | [5] 24.1% | [6] -7.25%

COC(=O)N/N=C(\C)c1sc(-c2nc(C)c(/C(C)=N/NC(=O)OC)s2)nc1C
inactive: [1] 17.9% | [2] 0.95% | [3] -27.4% | [4] -35.6% | [5] 3.05% | [6] 1.05%

CCCCNS(=O)(=O)c1ccc(-c2ccc3c(c2)-c2ccc(S(=O)(=O)NCCCC)cc2S3(=O)=O)cc1
inactive: [1] 28.3% | [2] 7.05% | [3] 1.5% | [4] -33.2% | [5] 20.1% | [6] 9.7%

NC(=O)N=C(NC(N)=O)NC(N)=O
inactive: [1] -17.1% | [2] -21.5% | [3] -10.2% | [4] -18.3% | [5] -6.85% | [6] -17.1%

O=c1[nH]cnc2c1cnn2Cc1ccccc1
inactive: [1] 4.1% | [2] -4.85% | [3] 1.2% | [4] 2.1% | [5] 26.1% | [6] 1.95%

CN(C)C1=CC(=O)NC(c2ccccc2)C1 (stereo unspecified)
inactive: [1] -10.6% | [2] -17.4% | [3] -10.6% | [4] -14.2% | [5] -3.45% | [6] -11.6%

C=C(N1CCCCC1)N1CCCCC1
inactive: [1] -2.75% | [2] -25.1% | [3] -9.15% | [4] -46.5% | [5] -15.9% | [6] -11.4%

Cc1ccc(Cc2n[nH]c(=O)n2/N=C\CC/C=N\n2c(Cc3ccc(C)cc3)n[nH]c2=O)cc1
inactive: [1] -13.9% | [2] -23.6% | [3] -18.1% | [4] -0.9% | [5] -28.9% | [6] -4.05%

Cc1ccc(NC(=O)/C(Cc2nc3ccc([N+](=O)[O-])cc3[nH]c2=O)=N\NC(=O)C[n+]2ccccc2)c(C)c1
inactive: [1] -7.5% | [2] -9.25% | [3] -4.3% | [4] 14.9% | [5] 15.3% | [6] -7.65%

Nc1cc(S(=O)(=O)O)nc(N)[n+]1[O-]
inactive: [1] 1.55% | [2] -1.8% | [3] 1.9% | [4] -36.3% | [5] -13.3% | [6] 2.8%

CC(=O)[C@H]1CC[C@H]2[C@@H]3CC=C4N(CCO)C(=O)CC[C@]4(C)[C@H]3CC[C@]12C
inactive: [1] -18.9% | [2] -1.4% | [3] 14.8% | [4] -28.1% | [5] 25.9% | [6] 13.3%

COC(=O)C(C)=C1CCCCC1
inactive: [1] 17.9% | [2] -3.9% | [3] -13.2% | [4] -38% | [5] 11.6% | [6] -13.2%

C#Cc1cccc(N=Cc2cc(Br)cc(OC)c2O)c1
inactive: [1] -23.4% | [2] -6.7% | [3] 1.3% | [4] 4.8% | [5] 5% | [6] 3.95%

CN(C)C1C=CS(=O)(=O)C1 (stereo unspecified)
inactive: [1] -9.55% | [2] -13.9% | [3] -4.4% | [4] -47.5% | [5] 0.95% | [6] -4.95%

CC(=O)Nc1ccc2c(c1)C(=O)c1cc(Cl)ccc1-2
inactive: [1] 0.25% | [2] -6.05% | [3] 5.75% | [4] -28.1% | [5] -2.05% | [6] -9.35%

C=CCC1(CO)CCCCC1O (stereo unspecified)
inactive: [1] 1.6% | [2] 1.5% | [3] 16.4% | [4] -73.4% | [5] 10.3% | [6] 3.2%

O=C(O)C1(c2ccccc2)CC1
inactive: [1] 8.5% | [2] -7% | [3] 13.1% | [4] 2.45% | [5] 15.9% | [6] 7.85%

O=S(=O)(N=S(c1ccccc1)c1ccccc1)c1ccccc1
inactive: [1] -67% | [2] -66.2% | [3] -63.1% | [4] -20.9% | [5] -59.6% | [6] -51.2%

O=C(Nc1ccc(Cl)cc1)OC(C(=O)c1ccccn1)c1ccccn1 (stereo unspecified)
inactive: [1] 0.25% | [2] 13.7% | [3] -17.6% | [4] 5.75% | [5] 7.1% | [6] 8.5%

O=S1(=O)C(c2cccc(C(F)(F)F)c2)=C(O)c2cc3ccccc3nc21
inactive: [1] 47.9% | [2] 21% | [3] 49.2% | [4] 33.2% | [5] -4.6% | [6] 18.6%

CC(=O)c1c(C)[nH]c(C(=O)O)c1C
inactive: [1] 24.7% | [2] 4.3% | [3] 8.75% | [4] -14.4% | [5] 5.35% | [6] 16.6%

COc1cc(NCCCCCCN(C)C)c2ncccc2c1
inactive: [1] -17.4% | [2] -21.2% | [3] -3.1% | [4] -19.4% | [5] 5.8% | [6] -14.8%

CC(=O)Nc1cc2ccccc2oc1=O
inactive: [1] -5.5% | [2] -25.1% | [3] -4.65% | [4] 2.25% | [5] -11.8% | [6] 0.75%

COc1cc2c(cc1OC)C(C(=O)O)C(c1ccccc1)N(C)C2=O (stereo unspecified)
inactive: [1] -36.8% | [2] -11.8% | [3] -6.5% | [4] 19.4% | [5] -13.2% | [6] 3.25%

O=c1cc(CC2(O)CCCCC2)c2ccccc2[nH]1
inactive: [1] -3.95% | [2] 0.3% | [3] -2.5% | [4] -58% | [5] -48.8% | [6] 9.8%

O=C(N/N=C/c1cc(Br)cc(Br)c1O)c1ccccc1
inactive: [1] 3.85% | [2] -1.4% | [3] 11.3% | [4] 3.85% | [5] -2.05% | [6] 28.4%

O=NN(C(=O)NCCCl)c1[nH]c(=O)ncc1Br
inactive: [1] -8.6% | [2] -13.7% | [3] -16% | [4] -25.4% | [5] -7.95% | [6] -6.7%

CNC(=O)C1CCC(CC2CCCCC2)CC1 (stereo unspecified)
active: [3] 77.1%
inactive: [1] 45.4% | [2] 49.5% | [4] 11.2% | [5] 42.8% | [6] 38.5%

CCOC(=O)CCN(CC1CC=CCC1)c1cc(O)c2c(c1O)C(=O)c1ccccc1C2=O (stereo unspecified)
inactive: [1] -70.6% | [2] -4.75% | [3] -21.5% | [4] -2.55% | [5] 2% | [6] -9.85%

O=C(COc1ccccc1[N+](=O)[O-])Nc1cccnc1
inactive: [1] -18.9% | [2] -10.8% | [3] -12.3% | [4] -9.25% | [5] -3.25% | [6] 8.25%

O=C(O)[C@H](c1ccccc1)[C@@H](C(=O)O)c1ccccc1
inactive: [1] -8.25% | [2] -5.75% | [3] -8.35% | [4] -3.35% | [5] -53.8% | [6] -1.4%

CCC(=O)/C=C/c1ccc(Cl)cc1
inactive: [1] 10.7% | [2] 8% | [3] 7.75% | [4] -25.6% | [5] -14.7% | [6] 11.3%

COc1ccc(C(=O)/C=C/c2ccc(OCCSCCCCCCCCCCSCCOc3ccc(/C=C/C(=O)c4ccc(OC)cc4)cc3)cc2)cc1
inactive: [1] -35% | [2] -30.1% | [3] -16.6% | [4] 3.75% | [5] -20.2% | [6] -40.3%

C[N+](C)(C)Cc1ccc2ccccc2c1CC(O)(c1ccccc1)c1ccccc1
inactive: [1] 16.6% | [2] -0.6% | [3] 19.1% | [4] 4.85% | [5] 1.95% | [6] 9.8%

c1ccc(-c2nc3ccccc3o2)cc1
inactive: [1] 31.3% | [2] 21.4% | [3] 26.9% | [4] 4.25% | [5] 27.4% | [6] 37.4%

NC1=NN(c2ccccc2)C(=O)C1C(=O)CCC(=O)Nc1cccc(Cl)c1 (stereo unspecified)
inactive: [1] 9.9% | [2] -1.8% | [3] -11.4% | [4] 18.2% | [5] 5.35% | [6] 2.1%

CN(C)CCC(C(=O)NCc1ccccc1)C(=O)NCc1ccccc1
inactive: [1] -6.1% | [2] -9.95% | [3] 1.3% | [4] -17.4% | [5] -2.55% | [6] -17.2%

Cc1cc2c(=O)[nH]cnc2[nH]1
inactive: [1] -5.6% | [2] -1.35% | [3] -16.7% | [4] 4.45% | [5] 13.8% | [6] -1.15%

CCCCOc1ccc(Br)cc1
inactive: [1] 12.3% | [2] 5.4% | [3] 7.6% | [4] 8.1% | [5] 3.1% | [6] -15.1%
